Among the data in PubChem BioAssay (NCI) are growth values, retold here.

The panel holds about 83,000 compounds, 20% with a hit somewhere; the sample as a whole holds those more often.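 Growth was measured after 48 h exposure to one concentration of compound in 96-well plates. Values under 10 count as active.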 Unmarked numbers belong to inactive results. Calls of active or inactive are those of the source.

Test systems include DU-145 prostate; K-562 leukemia; MALME-3M melanoma; MDA-MB-231 breast; RXF 393 renal; SF-268 CNS; SF-295 CNS; SF-539 CNS; UACC-257 melanoma; M14 melanoma; HCT-15 colon; HT29 colon; SNB-75 CNS; SNB-19 CNS; PC-3 prostate; SK-MEL-5 melanoma; UACC-62 melanoma; LOX IMVI melanoma; SK-MEL-28 melanoma.
Holding throughout (assay): NCI-60 one-dose screen, 48 h (100 = growth as untreated, 0 = no growth, -100 = all killed)
Common to all, as to conditions: 10 µM

In the case of `CCOC(=O)C1=CSC2=NC3=C(CCC/C3=C\c3cc(OC)c(OC)c(OC)c3)C(c3cc(OC)c(OC)c(OC)c3)N12` (configuration not stated), the growth with DU-145 prostate is 8.85% (active); in the test with K-562 leukemia, 38.7%; in the test with MALME-3M melanoma it was 74.6%; with MDA-MB-231 breast it was 74.2%; in the test on RXF 393 renal it was 32.7%; with SF-268 CNS it was 33.3%. Moreover, the growth with SF-295 CNS is 55.8%; with SF-539 CNS, 49.9%; in the test on UACC-257 melanoma, 58.1%; in the test with M14 melanoma it was 16.9%; in the test on HCT-15 colon it was 57.7%; with HT29 colon, 12.9%. The growth was 39.1% in the test with SNB-75 CNS; 85.1% with SNB-19 CNS; 77.1% in the test on PC-3 prostate; 60.3% in the test with SK-MEL-5 melanoma; 74.4% in the test on UACC-62 melanoma; 23% in the test on LOX IMVI melanoma. For the same compound, the growth in the test with SK-MEL-28 melanoma is 67.2%.
In the case of `O=C(Nc1nc(-c2ccccc2)nc2c1sc(=S)n2-c1ccccc1)C(F)(F)F`, the growth is 99.6% with DU-145 prostate; 79.4% in the test with K-562 leukemia; 124% with MALME-3M melanoma; 89.7% in the test on MDA-MB-231 breast; 98% in the test with RXF 393 renal; 98.4% in the test on SF-268 CNS. Further, the growth with SF-295 CNS was 88.4%; in the test with SF-539 CNS, 96.5%; in the test with UACC-257 melanoma, 82.9%; with M14 melanoma, 101%; in the test on HCT-15 colon, 88.4%; with HT29 colon, 94.8%. For the same compound, the growth was 96.5% in the test with SNB-75 CNS; 105% with SNB-19 CNS; 79.5% in the test on PC-3 prostate; 90.4% with SK-MEL-5 melanoma; 86% with UACC-62 melanoma; 84.4% in the test with LOX IMVI melanoma. For the same compound, the growth in the test with SK-MEL-28 melanoma is 104%.
As to `CCc1ccc(C2=NN(c3ccc(S(C)(=O)=O)cc3)C(=O)CC2)cc1`, the growth is 21.3% in the test with DU-145 prostate; 10.4% in the test on K-562 leukemia; 38.8% in the test on MALME-3M melanoma; 55.5% in the test with MDA-MB-231 breast; 27.4% in the test on RXF 393 renal; 42.8% in the test with SF-268 CNS. Besides, the growth is 9.24% (active) with SF-295 CNS; 15.1% in the test with SF-539 CNS; 59.1% with UACC-257 melanoma; 5.99% (active) in the test with M14 melanoma; 22.1% with HCT-15 colon; 11.5% in the test with HT29 colon. In addition, the growth is 16.7% in the test with SNB-75 CNS; 51.5% in the test with SNB-19 CNS; 56.6% in the test on PC-3 prostate; 10.7% in the test on SK-MEL-5 melanoma; 38% in the test on UACC-62 melanoma; 35% with LOX IMVI melanoma. Besides, the growth with SK-MEL-28 melanoma was 50.7%.
Consider `COc1ccc(-c2nn(-c3cccc(Cl)c3)cc2-c2cc(-c3cccs3)[nH]c(=S)n2)cc1`, for which the growth was 74.6% in the test on DU-145 prostate; 28.3% with K-562 leukemia; 31.1% in the test on MALME-3M melanoma; 83.3% with MDA-MB-231 breast; 56.7% with RXF 393 renal; 61.6% in the test on SF-268 CNS. Besides, the growth is 8.31% (active) in the test with SF-295 CNS; 69.3% with SF-539 CNS; 88.6% with UACC-257 melanoma; 33.6% in the test on M14 melanoma; 45.7% in the test with HCT-15 colon; 62.2% with HT29 colon. Moreover, the growth with SNB-75 CNS is 67.4%; in the test on SNB-19 CNS, 44.7%; in the test on PC-3 prostate it was 48.5%; in the test with SK-MEL-5 melanoma, 52.2%; with UACC-62 melanoma it was 44.9%; in the test on LOX IMVI melanoma, 43.4%. The growth with SK-MEL-28 melanoma was 57.3%.
For `COc1ccc2nc(-c3ccc(Cl)cc3)cc(-c3nnc(SC/C(=N\O)c4ccccc4)n3-c3ccccc3)c2c1`, the growth with DU-145 prostate was 84.3%; with K-562 leukemia it was 59%; in the test with MALME-3M melanoma, 118%; with MDA-MB-231 breast it was 86.3%; in the test on RXF 393 renal it was 66.7%; in the test with SF-268 CNS, 83.5%. The growth in the test with SF-295 CNS was 102%; with SF-539 CNS it was 103%; in the test with UACC-257 melanoma, 72.1%; in the test on M14 melanoma, 78.6%; in the test with HCT-15 colon, 84.4%; in the test on HT29 colon, 71.8%. Further, the growth is 102% in the test with SNB-75 CNS; 104% in the test with SNB-19 CNS; 54.1% in the test on PC-3 prostate; 79.1% with SK-MEL-5 melanoma; 89.4% in the test on UACC-62 melanoma; 76.1% in the test on LOX IMVI melanoma. Moreover, the growth in the test on SK-MEL-28 melanoma is 94.3%.
For the compound `COc1ccc(/C(C#N)=C/c2cccc(OC)c2OC)cc1`, the growth with DU-145 prostate is 106%; in the test on K-562 leukemia, 33.3%; in the test with MALME-3M melanoma, 73.2%; in the test on MDA-MB-231 breast, 83.3%; in the test with RXF 393 renal, 85.7%; with SF-268 CNS it was 92.5%. The growth is 75.3% in the test with SF-295 CNS; 94.6% in the test with SF-539 CNS; 78% in the test on UACC-257 melanoma; 86% with M14 melanoma; 68.1% in the test with HCT-15 colon; 59.8% in the test on HT29 colon. In addition, the growth in the test on SNB-75 CNS is 91.3%; with SNB-19 CNS it was 84.3%; with PC-3 prostate, 82%; with SK-MEL-5 melanoma, 73.1%; with UACC-62 melanoma, 70.5%; in the test on LOX IMVI melanoma, 84.1%. In the test on SK-MEL-28 melanoma, the growth was 84.5%.
Turning to `CN(C)CCC1(c2ccccc2)CCN(C)C1=O` (configuration not stated), the growth in the test with DU-145 prostate was 107%; with K-562 leukemia, 95.2%; with MALME-3M melanoma, 94.8%; in the test with MDA-MB-231 breast, 114%; in the test on RXF 393 renal, 96.1%; with SF-268 CNS it was 99.9%. Also, the growth with SF-295 CNS was 104%; in the test on SF-539 CNS, 103%; in the test with UACC-257 melanoma it was 104%; in the test on M14 melanoma, 108%; with HCT-15 colon it was 102%; with HT29 colon it was 106%. The growth was 95.8% in the test on SNB-75 CNS; 105% with SNB-19 CNS; 99.7% with PC-3 prostate; 96.1% in the test with SK-MEL-5 melanoma; 105% in the test with UACC-62 melanoma; 102% in the test on LOX IMVI melanoma. Further, in the test on SK-MEL-28 melanoma, the growth is 103%.
For `CC1=CC2C(C(O)CC3(C)C2CC(C)C32OCOC23COCO3)C2(C)C/C(=C/O)C(=O)C=C12` (configuration not stated), the growth is 44.1% in the test with DU-145 prostate; 2.43% (active) in the test on K-562 leukemia; 15.5% in the test on MALME-3M melanoma; 18% in the test with MDA-MB-231 breast; 26.1% with RXF 393 renal; 24.8% in the test on SF-268 CNS. In addition, the growth in the test with SF-295 CNS was 79.5%; in the test on SF-539 CNS, 41.5%; with UACC-257 melanoma, 78.2%; in the test with M14 melanoma, 18.7%; with HCT-15 colon, -24.2% (active); in the test with HT29 colon, 3.89% (active). Also, the growth in the test on SNB-75 CNS was 100%; with SNB-19 CNS, 56%; in the test with PC-3 prostate, 31.7%; with SK-MEL-5 melanoma, 44.2%; in the test with UACC-62 melanoma, 30.4%; with LOX IMVI melanoma, -60.9% (active). Further, the growth with SK-MEL-28 melanoma is 66.3%.
